Assay results from PubChem BioAssay (NCATS).
Where “and” joins values, the source holds several entries; their conditions need not be identical. Identical values can stand only once. Results filed as inconclusive are left out. Calls of active or inactive are those of the source. Unless noted, calls follow the shape of the dose curve; as a rule, active = well fitted curve in the direction sought with a large enough effect; inconclusive = small, poorly fitted or top-dose-only effect, or another doubt; inactive = no such curve, though single readings can be large; an effect the other way counts as inactive or inconclusive.

Legend:
[1] = molecular target: Cytochrome P450 1A2 (Homo sapiens) (UniProt P05177); experiment: p450-cyp1a2 (AID 410; calls by dose curve; also: potency is read from the fitted curve at half-maximal effect;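 as to activity change, negative = inhibition: -100% = full effect of reference inhibitor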)
Procedure, shortened: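 20nM CYP1A2 with 100uM Luciferin-ME (at Km) in 100mM KPO4; compound preincubated 10 min, NADPH regeneration added, 60 min at room temperature. Luciferin quantified by luminescence after detection reagent; normalized to 57 uM furafylline.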

[2] = molecular target: Glucocorticoid receptor (Homo sapiens) (UniProt P04150); experiment: GR-EFC Redistribution (AID 451; calls by dose curve; also: potency is read from the fitted curve at half-maximal effect); conditions: CHO-K1 GR-EFC translocation, beta-gal luminescence, 2 h
Procedure, shortened: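 CHO-K1 cells expressing nuclear EA and GR-ED fragments of b-gal; compounds titrated up to 46 uM final, 2 h at 37 C. GR nuclear translocation read as complemented b-gal luminescence after 1 h RT detection.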

[3] = molecular target: Mitogen-activated protein kinase 10 (Mus musculus) (UniProt Q61831); experiment: JNK3 AlphaScreen Assay (AID 530; active = well fitted curve in either direction with a large enough effect, not every such curve was filed as active;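 also: kinase came from lysate of stimulated human HepG2 cells; signal reports phosphorylation of biotinylated GST-cJun 1-79 at Ser73 with 10 µM ATP; % is scaled to controls: 0 for no effect and ±100 for the full control effect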)
Procedure, shortened: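 Pre-activated (IL-1β/TNFα) JNK3 in HepG2 lysates phosphorylates biotin-GST-cJun(1-79), 10 uM ATP; anti-phospho-cJun(Ser73) AlphaScreen read at room temperature, pH 7.6 Tris buffer. Compounds pre-incubated 15 min as titrations.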

[4] = qHTS Assay for Lipid Storage Modulators (AID 1519; calls by dose curve; also: potency is read from the fitted curve at half-maximal effect; as to activity change, negative = inhibition: % is scaled to controls: 0 for no effect and ±100 for the full control effect); conditions: Drosophila S3 cells, BODIPY lipid droplet/cell ratio, laser cytometry, cells loaded with oleic acid; for activity change, negative = inhibition: at 57.5 µM (top of the series)
Procedure, shortened: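 Cells seeded at 5,000 per well were treated with compounds over a concentration series and loaded with oleic acid (400 uM, as added). Lipid droplet fluorescence (488 nm excitation, 500-530 nm channel) was read by laser-scanning cytometry and normalized to 20 uM Triacsin C.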

[5] = molecular target: DNA dC->dU-editing enzyme APOBEC-3G (Homo sapiens) (UniProt Q9HC16); experiment: qHTS for inhibitors of Vif-A3G interactions: Validation (AID 588379); also: 0% is about no effect
Procedure, shortened: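 HeLa cells stably expressing Vif and A3G-eYFP, 700 cells/well, incubated overnight at 37 deg C, then exposed to compound overnight at 37 deg C. Inhibition of Vif-mediated degradation read as increased yellow fluorescence (Ex 488/Em 500-530) by laser-scanning cytometry.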

[6] = test system: Zika virus NS2B-NS3 protease; experiment: Primary screen GU AMC qHTS for Zika virus inhibitors (AID 1347154); also: nearly all actives have a fitted effect of over 70% in size; also: potency is read from the fitted curve at half-maximal effect;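 as to activity change, negative = inhibition: 0% = no-inhibitor control and -100% = no-enzyme control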
Procedure, shortened: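 Unlinked Zika NS2B hydrophilic domain–NS3 protease complex at 25 nM in 10 mM Tris-HCl pH 8.0, 0.01% Tween 20, with an AMC peptide substrate. Fluorescence change (340/450 nm) over 15 min at room temperature, normalized to controls, fitted to 4-parameter Hill.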

[7] = Primary qHTS for small molecule stabilizers of the endoplasmic reticulum resident proteome: Secreted ER Calcium Modulated Protein (SERCaMP) assay (AID 1508630); also: % is scaled to controls: 0 for no effect and ±100 for the full control effect
Procedure, shortened: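 GLuc-SERCaMP-expressing SH-SY5Y cells, pretreated 16 h with compound, are challenged with thapsigargin to empty ER calcium stores; after 4 h, coelenterazine is added directly to the medium and luminescence is imaged.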

[8] = molecular target: Glucocorticoid receptor (Homo sapiens) (UniProt P04150); experiment: GR-GFP Redistribution (AID 450;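 active = compounds whose dose series gives a full or clear partial fitted curve of increased nuclear translocation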; also: potency is read from the fitted curve at half-maximal effect); conditions: U2OS GR-GFP nuclear translocation, laser cytometry, 2 h
[9] = molecular target: Cytochrome P450 3A4 (Homo sapiens) (UniProt P08684); experiment: qHTS Assay for Activators of Cytochrome P450 3A4 (AID 885); also: nearly all actives have a fitted effect of over 65% in size
Procedure, shortened: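 Human CYP3A4 (20 nM) with Luciferin-PPXE at 25 uM (its KM) in 200 mM KPO4; 10 min compound preincubation, then NADPH regeneration and 60 min reaction at RT. Luciferin read by luminescence; normalized to 57 uM ketoconazole full inhibition.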

[10] = molecular target: Ubiquitin carboxyl-terminal hydrolase 1 (Homo sapiens) (UniProt O94782); experiment: Inhibitors of USP1/UAF1: Pilot qHTS (AID 504865);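 also: rhodamine fluorescence freed from ubiquitin-rhodamine substrate followed over time; top concentration of the series differs between compounds; % is scaled to controls: 0 for no effect and ±100 for the full control effect; nearly all actives have a fitted effect of over 35% in size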
Procedure, shortened: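 In 50mM HEPES pH 7.8 containing 0.5mM EDTA, 1mM TCEP, 0.1 mg/ml BSA and 0.01% Tween-20, 1nM USP1/UAF1 is exposed to compound for 15 min, then Ub-Rho (150nM final) is added and fluorescence is read over time.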

[11] = molecular target: Cytochrome P450 3A4 (Homo sapiens) (UniProt P08684); experiment: qHTS Assay for Inhibitors and Substrates of Cytochrome P450 3A4 (AID 884); also: % is scaled to controls: 0 for no effect and ±100 for the full control effect; nearly all actives have a fitted effect of over 50% in size
Procedure, shortened: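 20 nM human CYP3A4 with 25 uM Luciferin-PPXE (at KM) in 200 mM KPO4, preincubated 10 min with compound; NADPH regeneration started a 60 min RT reaction. Luciferin detected by luminescence, normalized to 57 uM ketoconazole as full inhibition.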

[12] = molecular target: 3',5'-cyclic-AMP phosphodiesterase 4B (Homo sapiens) (UniProt Q07343); experiment: qHTS Assay for Inhibitors of PDE-IV (AID 607; active = well fitted activation curve with a large enough effect in the main read-out, with a control signal flat, not every such curve was filed as active; also: % of control where 0% means no effect)
Procedure, shortened: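 HEK293 ACTOne cells with CNG channel (1000/well), endogenous PDE4; membrane potential dye, compounds up to 22.9 uM final. Fluorescence Ex 535/Em 590; RO 20-1724 (100 uM final) as reference.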

[13] = molecular target: Guanine nucleotide-binding protein G(i) subunit alpha-1 (Homo sapiens) (UniProt P63096); experiment: qHTS Assay for Inhibitors of RGS12 GoLoco Motif Activity (Green Fluorophore) (AID 879);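 also: 0% = labeled peptide with Gαi1 and full inhibition = labeled peptide alone without protein; negative values mean loss of peptide binding seen as reduced polarization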
Procedure, shortened: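 Fluorescence polarization assay: 50 nM Gαi1 with 10 nM FITC-labeled RGS12 GoLoco peptide in 10 mM Tris pH 7.5, 150 mM NaCl, 0.1 mM GDP, 0.05% NP40, 10 min at room temperature with compound.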

[14] = molecular target: Pyruvate kinase PKM (Homo sapiens) (UniProt P14618); experiment: qHTS Assay for Activators of Human Muscle Pyruvate Kinase (AID 954; active = well fitted curve in the direction sought with a large enough effect, not every such curve was filed as active;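 also: 0% = uninhibited enzyme and -100% = no enzyme or full thiadiazolimine inhibition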)
Procedure, shortened: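 Purified human PKM2 (0.1 nM) with 0.5 mM PEP (Km) and 0.1 mM ADP in 50 mM imidazole pH 7.2, KCl, MgCl2, 1 h at room temperature; ATP formed read by coupled luciferase luminescence. Normalized to no-enzyme/110 uM thiadiazolimine inhibition; 0.3 nM enzyme column for activation.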

[15] = molecular target: alpha-glucosidase (Oryza sativa, rice) (UniProt Q653V4); experiment: Counterscreen for Glucocerebrosidase Inhibitors: qHTS Assay for Rice alpha-Glucosidase at pH 5.0 (AID 997);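 also: 0% = full activity with enzyme and -100% = basal without enzyme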
Procedure, shortened: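 Rice alpha-glucosidase (4 nM final) with 400 uM 4-methylumbelliferyl-alpha-D-glucopyranoside in citrate buffer pH 5.0, 20 min at room temperature, stopped at pH 10; fluorescence 365/440 nm, compounds 0.7 nM–77 uM, AC50 from Hill fits.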

[16] = molecular target: Cytochrome P450 2C9 (Homo sapiens) (UniProt P11712); experiment: qHTS Assay for Inhibitors and Substrates of Cytochrome P450 2C9 (AID 883); also: potency is read from the fitted curve at half-maximal effect; nearly all actives have a fitted effect of over 60% in size
Procedure, shortened: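 10nM CYP2C9 + 100uM Luciferin-H (=KM), 25mM KPO4; cpd 10 min 37C; NADPH regen, 60 min 37C; stop/detect with P450 Glo-Buffer 20 min; luminescence. Norm. to 57uM sulphaphenazole as full inhibition.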

[17] = measured here: cell count channel max response
[18] = measured here: lipid channel max response

Cytochrome P450 3A4 (Homo sapiens), sequence (P08684 whole entry, looked up): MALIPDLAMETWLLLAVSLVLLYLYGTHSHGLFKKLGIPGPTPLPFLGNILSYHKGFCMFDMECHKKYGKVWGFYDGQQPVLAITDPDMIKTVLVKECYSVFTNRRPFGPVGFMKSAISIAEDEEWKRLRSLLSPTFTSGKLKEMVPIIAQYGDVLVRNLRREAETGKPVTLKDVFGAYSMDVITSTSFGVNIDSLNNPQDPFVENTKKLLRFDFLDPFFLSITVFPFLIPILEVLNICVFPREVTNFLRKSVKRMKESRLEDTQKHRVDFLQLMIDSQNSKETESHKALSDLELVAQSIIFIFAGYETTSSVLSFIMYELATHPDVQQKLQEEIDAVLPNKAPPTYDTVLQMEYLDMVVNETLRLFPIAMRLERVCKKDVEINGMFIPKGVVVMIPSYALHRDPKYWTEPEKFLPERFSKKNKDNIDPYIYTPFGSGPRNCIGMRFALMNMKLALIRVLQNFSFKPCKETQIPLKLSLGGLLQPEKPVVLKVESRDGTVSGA
3',5'-cyclic-AMP phosphodiesterase 4B (Homo sapiens), sequence (Q07343 whole entry, looked up): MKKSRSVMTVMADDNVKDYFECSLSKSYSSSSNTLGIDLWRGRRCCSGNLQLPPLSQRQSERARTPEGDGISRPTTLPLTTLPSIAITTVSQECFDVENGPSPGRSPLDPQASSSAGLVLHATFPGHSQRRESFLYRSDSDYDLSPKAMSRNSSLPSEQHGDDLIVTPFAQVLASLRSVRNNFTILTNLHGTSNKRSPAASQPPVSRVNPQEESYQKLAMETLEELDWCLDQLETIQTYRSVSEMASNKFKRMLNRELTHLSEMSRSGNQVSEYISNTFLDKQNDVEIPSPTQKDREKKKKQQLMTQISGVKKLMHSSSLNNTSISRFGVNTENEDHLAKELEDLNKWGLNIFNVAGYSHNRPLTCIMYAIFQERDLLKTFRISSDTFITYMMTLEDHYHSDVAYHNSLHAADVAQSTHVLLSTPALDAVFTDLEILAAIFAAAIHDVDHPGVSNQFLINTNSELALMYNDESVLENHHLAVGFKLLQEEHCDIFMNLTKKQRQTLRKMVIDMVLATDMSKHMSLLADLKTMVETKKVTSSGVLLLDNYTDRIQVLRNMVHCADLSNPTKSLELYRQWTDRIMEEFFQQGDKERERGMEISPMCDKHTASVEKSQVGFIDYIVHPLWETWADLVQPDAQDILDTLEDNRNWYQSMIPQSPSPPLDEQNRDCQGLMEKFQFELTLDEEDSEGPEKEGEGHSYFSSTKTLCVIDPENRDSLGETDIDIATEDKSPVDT
Cytochrome P450 1A2 (Homo sapiens), sequence (P05177 whole entry, looked up): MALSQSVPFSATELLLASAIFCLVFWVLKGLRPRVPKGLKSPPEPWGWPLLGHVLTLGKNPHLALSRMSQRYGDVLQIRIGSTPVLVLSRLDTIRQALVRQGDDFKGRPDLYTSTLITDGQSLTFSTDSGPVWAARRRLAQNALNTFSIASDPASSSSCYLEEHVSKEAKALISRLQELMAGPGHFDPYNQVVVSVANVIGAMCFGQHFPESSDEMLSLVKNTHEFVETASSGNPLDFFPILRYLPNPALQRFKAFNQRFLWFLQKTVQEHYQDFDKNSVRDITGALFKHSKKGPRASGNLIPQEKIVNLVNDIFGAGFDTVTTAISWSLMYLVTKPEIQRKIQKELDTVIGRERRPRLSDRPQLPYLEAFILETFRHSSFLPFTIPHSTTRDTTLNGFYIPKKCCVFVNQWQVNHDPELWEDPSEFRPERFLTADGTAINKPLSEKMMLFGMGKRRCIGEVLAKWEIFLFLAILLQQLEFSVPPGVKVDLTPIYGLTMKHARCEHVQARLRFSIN
Ubiquitin carboxyl-terminal hydrolase 1 (Homo sapiens), sequence (O94782 whole entry, looked up): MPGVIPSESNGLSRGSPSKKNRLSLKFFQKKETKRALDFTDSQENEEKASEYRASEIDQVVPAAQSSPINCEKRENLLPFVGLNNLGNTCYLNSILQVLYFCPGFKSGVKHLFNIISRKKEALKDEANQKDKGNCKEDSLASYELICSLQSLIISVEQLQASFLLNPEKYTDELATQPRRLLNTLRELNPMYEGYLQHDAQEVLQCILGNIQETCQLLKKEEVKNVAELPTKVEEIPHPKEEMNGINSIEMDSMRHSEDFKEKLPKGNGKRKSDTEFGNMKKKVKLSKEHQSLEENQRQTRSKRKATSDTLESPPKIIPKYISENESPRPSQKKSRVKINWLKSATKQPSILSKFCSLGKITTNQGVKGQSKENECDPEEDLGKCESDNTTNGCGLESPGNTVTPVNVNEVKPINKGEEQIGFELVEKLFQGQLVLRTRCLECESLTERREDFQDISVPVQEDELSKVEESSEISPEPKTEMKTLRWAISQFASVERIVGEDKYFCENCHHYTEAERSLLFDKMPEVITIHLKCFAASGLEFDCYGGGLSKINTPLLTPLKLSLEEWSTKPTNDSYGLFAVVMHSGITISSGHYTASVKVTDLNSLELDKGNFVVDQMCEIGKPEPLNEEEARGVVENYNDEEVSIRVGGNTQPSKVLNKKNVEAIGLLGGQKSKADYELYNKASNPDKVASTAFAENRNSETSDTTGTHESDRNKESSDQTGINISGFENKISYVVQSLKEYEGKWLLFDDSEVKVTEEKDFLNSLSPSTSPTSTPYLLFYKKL
DNA dC->dU-editing enzyme APOBEC-3G (Homo sapiens), sequence (Q9HC16 whole entry, looked up): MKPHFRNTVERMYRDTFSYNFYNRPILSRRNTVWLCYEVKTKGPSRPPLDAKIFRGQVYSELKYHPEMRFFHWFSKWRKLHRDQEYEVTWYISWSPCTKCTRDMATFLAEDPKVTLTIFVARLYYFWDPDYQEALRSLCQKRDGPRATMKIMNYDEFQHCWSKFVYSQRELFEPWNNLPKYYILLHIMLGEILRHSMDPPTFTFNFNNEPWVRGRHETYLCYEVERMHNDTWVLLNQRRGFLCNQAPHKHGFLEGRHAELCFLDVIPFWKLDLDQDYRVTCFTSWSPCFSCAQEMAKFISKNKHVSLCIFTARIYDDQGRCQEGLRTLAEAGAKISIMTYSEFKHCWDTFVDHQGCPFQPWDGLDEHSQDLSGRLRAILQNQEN
Glucocorticoid receptor (Homo sapiens), sequence (P04150 whole entry, looked up, the tested form may be a part): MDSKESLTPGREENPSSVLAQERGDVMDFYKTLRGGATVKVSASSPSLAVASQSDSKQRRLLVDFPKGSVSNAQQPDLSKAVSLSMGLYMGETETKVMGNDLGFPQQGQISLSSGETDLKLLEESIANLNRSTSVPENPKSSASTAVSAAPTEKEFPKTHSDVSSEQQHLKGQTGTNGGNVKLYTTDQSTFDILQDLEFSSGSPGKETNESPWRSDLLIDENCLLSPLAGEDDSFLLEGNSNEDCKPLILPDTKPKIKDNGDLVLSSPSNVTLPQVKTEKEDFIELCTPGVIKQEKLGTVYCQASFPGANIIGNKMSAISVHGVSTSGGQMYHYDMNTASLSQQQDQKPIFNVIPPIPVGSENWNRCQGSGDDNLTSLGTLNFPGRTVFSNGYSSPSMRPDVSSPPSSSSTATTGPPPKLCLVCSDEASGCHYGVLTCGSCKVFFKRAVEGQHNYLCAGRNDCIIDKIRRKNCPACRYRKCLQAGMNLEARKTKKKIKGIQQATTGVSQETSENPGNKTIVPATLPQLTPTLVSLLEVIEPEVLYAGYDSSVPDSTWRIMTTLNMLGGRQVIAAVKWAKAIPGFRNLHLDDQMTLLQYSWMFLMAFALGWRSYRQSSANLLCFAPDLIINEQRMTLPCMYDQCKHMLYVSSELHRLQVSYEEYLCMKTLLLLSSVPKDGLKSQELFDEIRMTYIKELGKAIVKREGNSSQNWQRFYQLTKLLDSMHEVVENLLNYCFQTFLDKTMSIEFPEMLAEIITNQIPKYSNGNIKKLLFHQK
Pyruvate kinase PKM (Homo sapiens), sequence (P14618 whole entry, looked up): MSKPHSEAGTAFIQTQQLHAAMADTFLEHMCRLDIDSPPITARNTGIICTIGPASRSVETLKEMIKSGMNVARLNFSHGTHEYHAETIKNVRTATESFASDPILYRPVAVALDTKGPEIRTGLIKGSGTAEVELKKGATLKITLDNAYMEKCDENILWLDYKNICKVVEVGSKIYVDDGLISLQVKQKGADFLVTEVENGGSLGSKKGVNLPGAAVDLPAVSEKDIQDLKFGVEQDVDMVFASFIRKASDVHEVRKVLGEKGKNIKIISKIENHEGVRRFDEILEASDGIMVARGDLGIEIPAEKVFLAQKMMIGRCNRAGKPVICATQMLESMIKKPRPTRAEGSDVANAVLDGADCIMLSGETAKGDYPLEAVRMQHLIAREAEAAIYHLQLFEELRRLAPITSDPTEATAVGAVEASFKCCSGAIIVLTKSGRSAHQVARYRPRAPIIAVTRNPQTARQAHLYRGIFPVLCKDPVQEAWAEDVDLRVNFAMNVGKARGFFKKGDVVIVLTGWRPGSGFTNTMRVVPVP
Guanine nucleotide-binding protein G(i) subunit alpha-1 (Homo sapiens), sequence (P63096 whole entry, looked up): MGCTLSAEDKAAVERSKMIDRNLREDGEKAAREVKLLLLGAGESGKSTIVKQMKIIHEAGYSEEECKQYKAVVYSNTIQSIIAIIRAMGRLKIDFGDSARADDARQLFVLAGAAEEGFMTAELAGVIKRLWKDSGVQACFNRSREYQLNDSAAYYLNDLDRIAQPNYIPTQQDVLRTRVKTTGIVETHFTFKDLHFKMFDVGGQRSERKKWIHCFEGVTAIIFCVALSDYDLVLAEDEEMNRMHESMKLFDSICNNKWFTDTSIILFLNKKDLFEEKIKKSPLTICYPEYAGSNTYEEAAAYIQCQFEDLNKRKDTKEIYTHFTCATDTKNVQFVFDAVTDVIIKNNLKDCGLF

N#Cc1cc2[nH]c(=O)c(=O)[nH]c2cc1[N+](=O)[O-]
inactive: Potency [2] > 46 µM | Potency [3] | activity change, negative = inhibition [4] 2.55% | Potency [5] | Potency [6] | Potency [7]
12.9%: max response [4, 17]
17.2%: max response [4, 18]
active: Potency [1] 31.6 µM

O=C(O)CCC/C=C\C[C@@H]1CO[C@H](C(F)(F)F)O[C@@H]1c1ccccc1O
-8.44%: max response [4, 18]
inactive: Potency [8] > 46 µM | Potency [2] > 46 µM | Potency [3] | Potency [9] | activity change, negative = inhibition [4] 0.11% | Potency [10] | Potency [5] | Potency [6] | Potency [7]
-8.58%: max response [4, 17]

O=C(O)c1c2ccccc2cc2ccccc12
inactive: Potency [3] | Potency [11] | activity change, negative = inhibition [4] 8.27% | Potency [10] | Potency [5] | Potency [7]
34.2%: max response [4, 18]
active: Potency [1] 0.2 µM | Potency [6] 26.7 µM
24.6%: max response [4, 17]

CCCCCCCCCC(=O)O[C@H](CC(=O)O)C[N+](C)(C)C
-1.87%: max response [4, 18]
inactive: Potency [8] > 46 µM | Potency [2] > 46 µM | Potency [3] | activity change, negative = inhibition [4] 3.92% | Potency [10] | Potency [5] | Potency [6] | Potency [7]
-0.114%: max response [4, 17]

CCC(=O)O[C@H](CC(=O)O)C[N+](C)(C)C
inactive: Potency [1] | Potency [8] > 46 µM | Potency [3] | activity change, negative = inhibition [4] 3.1% | Potency [10] | Potency [5] | Potency [6] | Potency [7]
-8.23%: max response [4, 17]
-5.22%: max response [4, 18]

N[C@@H](Cn1cc(F)c(=O)[nH]c1=O)C(=O)O
14.7%: max response [4, 18]
17.5%: max response [4, 17]
inactive: Potency [8] > 46 µM | Potency [2] > 46 µM | Potency [3] | activity change, negative = inhibition [4] -2.96% | Potency [10] | Potency [5] | Potency [6] | Potency [7]

N[C@H](C(=O)O)[C@@H]1C[C@@H]1C(=O)O
-19.5% and 5.06%: max response [4, 18]
-21% and 5.3%: max response [4, 17]
inactive: Potency [1] | Potency [8] > 46 µM | Potency [3] | Potency [12] | outcome [13] | outcome [14] | outcome [15] | activity change, negative = inhibition [4] 0.571% and -0.444% | Potency [10] | Potency [5] | Potency [6] | Potency [7]

CC(C)(C)c1ccc(S(=O)(=O)/C=C\C#N)cc1
active: Potency [1] 3.98 µM and 1.58 µM | Potency [4] 31.6 µM
5.78%: max response [4, 17]
-82.4%: max response [4, 18]
inactive: Potency [8] > 46 µM | outcome [13] | Potency [9] | outcome [14] | outcome [15] | Potency [5] | Potency [6] | Potency [7]

CCCCCCCCCCCCC/C=C\[C@@H](O)[C@H](CO)NC(C)=O
inactive: Potency [8] > 46 µM | Potency [2] > 46 µM | Potency [3] | Potency [12] | activity change, negative = inhibition [4] -6.83% | Potency [5] | Potency [6] | Potency [7]
9.95%: max response [4, 17]
active: Potency [1] 20 µM | Potency [16] 3.16 µM
-0.444%: max response [4, 18]
